Source: PubChem (National Center for Advancing Translational Sciences (NCATS))
Sfp inh: qHTS Assay for Inhibitors of Bacillus subtilis Sfp phosphopantetheinyl transferase (PPTase); 4'-phosphopantetheinyl transferase ffp (Bacillus subtilis), Q9F4F7; Biochemical Sfp PPTase activity, qHTS; Potency, µM, without a hit: largest response in the series, negative = inhibition, usual class: inhibitors; hit rate 3.5% among 310,000; AID 1490, 2009;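 note: the enzyme is Sfp with the accession as filed and its product quenches rhodamine fluorescence; 0% = enzyme reaction without inhibitor and -100% = no enzyme wells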
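With Hepes-Na pH 7.6 buffer containing 10 mM MgCl2, Sfp (15 nM) modified BHQ-2-YbbR (12.5 uM) using rhodamine-CoA (5 uM). Two reads 30 minutes apart at 525/598 nm yielded each well's rate.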
G9a block: qHTS Assay for Inhibitors of Histone Lysine Methyltransferase G9a | G9a H3K9 monomethylation, AlphaScreen, 2 h | Potency, µM (highest dose often 102 µM), for inactives: at the highest dose activity, negative = inhibition, most hits filed as inhibitors | hit rate 8.8% among 350,000 | AID 504332, 2011; note: % is set by controls: 0 for no effect and ±100 for the full control effect; nearly all actives have a fitted effect of over 75% in size
Target sequence (Q96KQ7 913-1193 limits assumed): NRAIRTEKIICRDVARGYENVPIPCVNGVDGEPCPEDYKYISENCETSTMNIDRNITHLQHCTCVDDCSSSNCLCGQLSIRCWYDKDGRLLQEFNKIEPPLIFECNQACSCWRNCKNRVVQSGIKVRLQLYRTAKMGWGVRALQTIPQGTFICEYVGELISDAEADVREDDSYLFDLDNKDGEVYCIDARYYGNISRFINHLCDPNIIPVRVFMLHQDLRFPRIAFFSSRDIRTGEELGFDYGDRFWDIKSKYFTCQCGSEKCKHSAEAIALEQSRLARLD
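Methyltransferase reactions run at room temperature for 2 h (20 nM enzyme, 500 nM biotin-H3K9 peptide, 20 uM SAM) after a 15 min compound preincubation; product detected by AlphaScreen beads and anti-H3K9me1 antibody.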
PLK1 PBD block: qHTS for Inhibitors of PLK1-PDB (polo-like kinase 1 - polo-box domain): Primary Screen; Plk1 PBD binding of FITC phosphopeptide, fluorescence polarization; Serine/threonine-protein kinase PLK1 (Homo sapiens), P53350; Potency, µM, for the others: max response, negative = inhibition, most hits filed as inhibitors; AID 720504, 2013; hit rate 2.8% among 360,000; note: series mostly up to about 57 µM; % is set by controls: 0 for no effect and ±100 for the full control effect; nearly all actives have a fitted effect of over 65% in size
JMJD2A Tudor inh: qHTS Assay for Inhibitors of JMJD2A-Tudor Domain | Lysine-specific demethylase 4A (Homo sapiens), O75164 | AlphaScreen JMJD2A-Tudor / H3K4me3 peptide binding | Potency, µM (top dose mostly 114 µM), inactives show at the top dose activity change, negative = inhibition, hits mostly inhibitors | hit rate 4.4% among 390,000 | AID 504339, 2011; note: % is set by controls: 0 for no effect and ±100 for the full control effect; nearly all actives have a fitted effect of over 50% in size
HP1b chromo inh: HTS for Inhibitors of HP1-beta Chromodomain Interactions with Methylated Histone Tails; Chromobox protein homolog 1 (Homo sapiens), P83916; AlphaScreen HP1-beta / biotin-H3K9me3 peptide binding; Potency, µM (series often up to 114 µM), inactives show top-dose activity change, negative = inhibition, most hits filed as inhibitors; hit rate 0.56% among 390,000; note: nearly all actives have a fitted effect of over 70% in size
Target sequence (P83916 whole entry, looked up): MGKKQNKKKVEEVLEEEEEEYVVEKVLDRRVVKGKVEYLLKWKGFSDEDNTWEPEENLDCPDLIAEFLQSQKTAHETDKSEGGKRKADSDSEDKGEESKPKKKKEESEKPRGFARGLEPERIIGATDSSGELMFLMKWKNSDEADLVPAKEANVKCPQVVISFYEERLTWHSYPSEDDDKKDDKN
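Compound inhibition of the preformed complex between 50 nM HP1-beta and 50 nM biotinylated H3K9me3 peptide was read by AlphaScreen. Buffer was PBS pH 7.4 with 0.01% Tween-20. Incubations ran 30 min at room temperature, with 10 ug/mL donor/acceptor beads.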
BAZ2B block: qHTS Assay for Inhibitors of BAZ2B. Bromodomain adjacent to zinc finger domain protein 2B (Homo sapiens), Q9UIF8. AlphaScreen BAZ2B-H3K14Ac peptide displacement. Potency, µM (highest dose often 114 µM), for inactives: at the highest dose activity change, negative = inhibition, most hits filed as inhibitors. hit rate 4.4% among 360,000; note: % is set by controls: 0 for no effect and ±100 for the full control effect; nearly all actives have a fitted effect of over 60% in size
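Compounds, titrated to a top concentration of 110 uM, were incubated 30 min at room temperature with preformed BAZ2B/acetyl-K14 H3 peptide complex (50 nM each). Proximity signal was measured by AlphaScreen after 20 min with beads.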
* marks the source's active call; other numbers are inactive results; ? = inconclusive; . = no result shown; [ ] = remark or other dose. An excerpt weighted towards active compounds, which were near 12% of everything screened. Calls come from the whole dose curve; as a rule, active = well fitted curve in the direction sought with a large enough effect; inconclusive = small, poorly fitted or top-dose-only effect, or another doubt; inactive = no such curve, though single readings can be large; an effect the other way counts as inactive or inconclusive. Potency is the fitted concentration of half-maximal effect.

SMILES	Sfp inh	G9a block	PLK1 PBD block	JMJD2A Tudor inh	HP1b chromo inh	BAZ2B block
CN1C(=O)C(CC(=O)Nc2ccc(Cl)cc2)N(Cc2ccco2)C1=S (stereo unspecified)	18µM*	45µM*	-18%	-32%	13%	?
O=C(NCc1ccc2[nH]c3c(c2c1)CCCC3)c1ccc(S(=O)(=O)N2CCCC2)cc1	7%	45µM*	-4%	-27%	7%	-37%
O=C1C(Cl)=C(NCCN2CCOCC2)C(=O)c2ccccc21	1%	?	0%	-35%	?	-38%
Cc1c(CC(=O)O)c(=O)oc2c(C)c(OCc3ccccc3)ccc12	11%	3%	-5%	-7%	37%	4%
CC(=O)OC[C@@H]1O[C@@H](O/N=C2/C[C@@H](O)[C@@H](O)[C@@H]3[C@@H]4C(=O)N([C@@H](C)c5ccccc5)C(=O)[C@H]4CC[C@@H]23)[C@H](OC(C)=O)[C@H](OC(C)=O)[C@@H]1OC(C)=O	10%	.	.	.	.	.
COc1ccccc1N1CCN(/N=C/C=C\c2ccccc2[N+](=O)[O-])CC1	-4%	8.9µM*	-11%	22µM*	14µM*	13µM*
CCCc1cc(=O)[nH]c(SCC(=O)C(C)(C)C)n1	-5%	71µM*	-14%	-14%	6%	12%
CC[N+](CC)=N/N=C1\C=CC[N+]([O-])=C1	.	.	1%	.	.	.
CC(C)CCN1CCN(Cc2nc3c(s2)CCCC3)CC1CCO (stereo unspecified)	15%	-5%	-6%	-13%	21%	4%
CCNC(=O)C1(C)CCN(C(=O)c2cccc(C#N)c2)C1 (stereo unspecified)	.	.	-4%	.	.	.
Cc1ccc(CNS(=O)(=O)c2c(C(=O)N3CCCCCC3)c(C)n(C)c2C)cc1	9%	21%	24µM*	?	-10%	-21%[57.1 µM]
CN(CC(=O)Nc1ccc(N2CCOCC2)cc1)C(=O)CCc1cc(C(C)(C)C)c(O)c(C(C)(C)C)c1	.	0%[0.501 µM]	-2%	?	-17%	50µM*
Cc1[nH]c2ccccc2c1/C=N/n1cnnc1	1%	8%[59 µM]	?	-3%[11.4 µM]	-8%	14%
c1ccc(-c2cnnc(SCc3cn4cccnc4n3)n2)cc1	?	?	-6%	3%	40%	-1%
O=c1cc(O)cc(/C=C/c2ccc(O)c(O)c2)o1	.	4µM*	.	.	.	.
CCOC(=O)c1c(C)[nH]c(C)c1S(=O)(=O)NCC(=O)Nc1cccc(C#N)c1	.	2%[59 µM]	.	-16%	-3%	-2%
O=C(O)c1ccc(N/N=C/c2cn(Cc3ccc(F)cc3)c3ccccc23)cc1	-13%	45µM*	24µM*	56µM*	-31%	45µM*
O=C1c2ccccc2C(=O)N1CC#CCN1CCN(C2CCCCC2)CC1	5%	20µM*	-2%	?	15%	?
CCCCOc1ccc(C(=O)NC(=S)Nc2ccc(CN3CCOCC3)cc2)cc1	5%	-5%	-3%	-14%	15%	5%
CC(C)(C)n1nnnc1C(c1cccs1)N1CCN(c2ccccc2)CC1 (stereo unspecified)	6%	-10%	5%	-20%[57.1 µM]	9%	-6%
COc1ccc(C2=N[C@H](c3ccccc3)CO2)cc1	?	21%	.	.	.	.
Cc1ccc2c(=O)c(C(=O)c3ccc(F)cc3)cn(CC(=O)NCc3ccco3)c2n1	7%	50µM*	-15%	?	-3%	50µM*
O=C(Nc1ccnn1C1CCN(C2CCCCC2)CC1)c1ccccc1	7%	18%	-18%	3%	2%	3%
Cc1ccc(S(=O)(=O)N2CCN(Cc3ccccc3Cl)CC2)cc1	.	1.3µM*	.	5µM*	?	45µM*
